Drawing on PubChem BioAssay (EPA / NIEHS), this text covers outcome and AC50 for 38 compounds.

Test [1] deals with human Retinoid X Receptor beta (RXRb), RXRB (gene 6257) (UniProt P28702). Briefly: ATG_RXRb_TRANS: Attagene TRANS-FACTORIAL HepG2 Assay for human Retinoid X Receptor beta (RXRb) (AID 2283013; active = hit-call score of the fitted dose curve at least 0.9, where 1 is the maximum). In short, it runs like this: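 Multiplexed TRANS reporter assay in HepG2; 24 h dosing; reporter mRNA by RT-PCR/CE fluorescence; gain-of-signal relative to DMSO.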
Test [2] has as its target human Vitamin D Receptor (VDR), VDR (gene 7421) (UniProt P11473). Briefly: ATG_VDR_TRANS: Attagene TRANS-FACTORIAL HepG2 Assay for human Vitamin D Receptor (VDR) (AID 2283022; active = hit-call score of the fitted dose curve at least 0.9, where 1 is the maximum). In outline: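 Transactivation by an exogenous VDR-Gal4 chimera in transiently transfected HepG2 cells was measured as reporter transcript level 24 hours after chemical treatment. RT-PCR products were analysed by capillary electrophoresis and fitted in the positive direction relative to DMSO.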

Read-out in test [3]: Interleukin-1 alpha (IL1a), IL1A (gene 3552)
The test is described as follows: BSK_BE3C_IL1a: BioMAP Diversity Plus: BE3C Assay for Interleukin-1 alpha (IL1a) Biomarker Activity (AID 2283016). To be noted: primary human bronchial epithelial cells; actives raise or lower the signal. In outline:
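Cultures of primary human bronchial epithelial cells receive test chemical. After 24 h, IL-1a is quantified by ELISA, while parallel wells are fixed in TCA and SRB-stained for total protein. Changes in either direction are fitted relative to DMSO.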

Read-out in test [4]: Monocyte Chemoattractant Protein-1 (MCP1), CCL2 (gene 6347)
The test is described as follows: BSK_3C_MCP1: BioMAP Diversity Plus: 3C Assay for Monocyte Chemoattractant Protein-1 (MCP1) Biomarker Activity (AID 2283017). To be noted: primary human endothelial cells (HUVEC); actives raise or lower the signal. In short, it runs like this: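 MCP-1 was measured by ELISA 24 h after dosing in primary HUVEC 3C cultures and fitted in both directions relative to DMSO; cytotoxicity was checked by SRB total-protein staining in parallel wells.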

Read-out in test [5]: Monocyte Chemoattractant Protein-1 (MCP1), CCL2 (gene 6347)
Briefly: BSK_4H_MCP1: BioMAP Diversity Plus: 4H Assay for Monocyte Chemoattractant Protein-1 (MCP1) Biomarker Activity (AID 2283018). The note with it: primary human endothelial cells (HUVEC); actives raise or lower the signal. In short, it runs like this: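 Readout: MCP-1 ELISA on compound-treated HUVEC, sampled 24 h post-dosing. Baseline and negative control DMSO; bidirectional fit. Overt toxicity checked alongside by sulforhodamine B protein staining at time of biomarker measurement.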

Read-out in test [6]: Human Leukocyte Antigen - DR isotype (HLADR), HLA-DRA (gene 3122)
Briefly: BSK_3C_HLADR: BioMAP Diversity Plus: 3C Assay for Human Leukocyte Antigen - DR isotype (HLADR) Biomarker Activity (AID 2283019).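 As to outcome: ELISA of cell-surface HLA-DR on HUVEC 24 h after dosing.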 To be noted: primary human endothelial cells (HUVEC); actives raise or lower the signal. In outline: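 Bidirectional fitting against DMSO was applied to the HLA-DR ELISA signal from human umbilical vein endothelial cells, 24 h post-dose. Cytotoxicity came from parallel SRB total-protein staining; 3C proliferation was counted by SRB at 48 h.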

Read-out in test [7]: Interleukin-8 (IL8), CXCL8 (gene 3576)
The test is described as follows: BSK_3C_IL8: BioMAP Diversity Plus: 3C Assay for Interleukin-8 (IL8) Biomarker Activity (AID 2283020). To be noted: primary human endothelial cells (HUVEC); actives raise or lower the signal. In short, it runs like this: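 Human vascular endothelial cells (umbilical vein) in the 3C system; IL-8 level detected by ELISA at 24 h post-dose, with DMSO as baseline.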

Read-out in test [8]: Monokine induced gamma interferon (MIG), CXCL9 (gene 4283)
Briefly: BSK_3C_MIG: BioMAP Diversity Plus: 3C Assay for Monokine induced gamma interferon (MIG) Biomarker Activity (AID 2283021).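 As to AC50: MIG protein level measured by immunoassay in the treated endothelial cultures.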 The note with it: primary human endothelial cells (HUVEC); actives raise or lower the signal. In short, it runs like this:
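After 24 h of treatment, human umbilical vein endothelial cultures (3C system) had their MIG biomarker level determined by ELISA, with DMSO serving as negative control.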

Read-out in test [9]: E-selectin (Homo sapiens) (UniProt P16581)
The test is described as follows: BSK_3C_Eselectin: BioMAP Diversity Plus: 3C Assay for Eselectin Biomarker Activity (AID 2283015).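 As to outcome: cell surface E-selectin protein quantified by ELISA 24 h after dosing.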 The note with it: primary human endothelial cells (HUVEC); actives raise or lower the signal. In outline: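 E-selectin ELISA readout, fitted bidirectionally relative to DMSO, taken 24 h post-dosing in HUVEC cultures of the 3C system. Overt cytotoxicity tracked with sulforhodamine B staining of parallel wells.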

Test [10] has as its target human Thyroid Receptor alpha (THRa1), THRA (gene 7067) (UniProt P10827). Briefly: ATG_THRa1_TRANS: Attagene TRANS-FACTORIAL HepG2 Assay for human Thyroid Receptor alpha (THRa1) (AID 2283014; active = hit-call score of the fitted dose curve at least 0.9, where 1 is the maximum). In outline: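 Transcripts from GAL4-UAS-driven reporters, measured after 24 h compound exposure by RT-PCR plus capillary electrophoresis of 6-FAM-labeled fragments, were fitted for gain of signal relative to DMSO. Cells: transiently transfected HepG2 expressing NR-Gal4 chimeras.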

Inconclusive results are not listed. Activity calls are given as the source filed them. The calls were made as follows, unless noted: active = hit-call score of the fitted dose curve at least 0.9, where 1 is the maximum; inactive = score below 0.9.

Chain of human Retinoid X Receptor beta (RXRb), RXRB (gene 6257) (P28702 whole entry, looked up, the tested form may be a part): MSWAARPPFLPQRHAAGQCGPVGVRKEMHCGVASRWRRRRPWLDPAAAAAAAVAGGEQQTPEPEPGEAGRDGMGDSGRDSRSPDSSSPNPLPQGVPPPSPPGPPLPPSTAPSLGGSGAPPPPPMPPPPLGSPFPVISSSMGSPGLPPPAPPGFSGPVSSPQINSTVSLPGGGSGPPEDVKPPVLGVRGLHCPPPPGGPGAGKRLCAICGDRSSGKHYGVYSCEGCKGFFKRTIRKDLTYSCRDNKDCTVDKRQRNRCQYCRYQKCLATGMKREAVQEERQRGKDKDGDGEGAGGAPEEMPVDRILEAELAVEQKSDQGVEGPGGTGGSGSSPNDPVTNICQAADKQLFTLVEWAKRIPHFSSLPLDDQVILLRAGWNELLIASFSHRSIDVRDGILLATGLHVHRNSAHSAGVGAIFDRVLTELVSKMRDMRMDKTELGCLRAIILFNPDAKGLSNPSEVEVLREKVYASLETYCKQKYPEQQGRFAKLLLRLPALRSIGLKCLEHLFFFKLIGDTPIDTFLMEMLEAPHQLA
Chain of human Thyroid Receptor alpha (THRa1), THRA (gene 7067) (P10827 whole entry, looked up, the tested form may be a part): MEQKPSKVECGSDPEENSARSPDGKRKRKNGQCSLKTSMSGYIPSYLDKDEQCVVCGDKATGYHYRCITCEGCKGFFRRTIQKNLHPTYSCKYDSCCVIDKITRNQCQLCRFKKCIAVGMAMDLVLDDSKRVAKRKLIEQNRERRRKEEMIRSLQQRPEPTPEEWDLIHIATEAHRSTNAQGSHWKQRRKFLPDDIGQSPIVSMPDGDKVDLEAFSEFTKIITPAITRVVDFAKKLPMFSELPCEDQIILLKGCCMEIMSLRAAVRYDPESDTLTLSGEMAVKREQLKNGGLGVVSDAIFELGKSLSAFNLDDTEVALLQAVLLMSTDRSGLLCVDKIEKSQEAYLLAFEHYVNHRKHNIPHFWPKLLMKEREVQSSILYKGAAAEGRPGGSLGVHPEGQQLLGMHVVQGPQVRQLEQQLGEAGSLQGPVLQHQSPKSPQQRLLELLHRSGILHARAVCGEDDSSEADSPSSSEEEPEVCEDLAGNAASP
Chain of human Vitamin D Receptor (VDR), VDR (gene 7421) (P11473 whole entry, looked up, the tested form may be a part): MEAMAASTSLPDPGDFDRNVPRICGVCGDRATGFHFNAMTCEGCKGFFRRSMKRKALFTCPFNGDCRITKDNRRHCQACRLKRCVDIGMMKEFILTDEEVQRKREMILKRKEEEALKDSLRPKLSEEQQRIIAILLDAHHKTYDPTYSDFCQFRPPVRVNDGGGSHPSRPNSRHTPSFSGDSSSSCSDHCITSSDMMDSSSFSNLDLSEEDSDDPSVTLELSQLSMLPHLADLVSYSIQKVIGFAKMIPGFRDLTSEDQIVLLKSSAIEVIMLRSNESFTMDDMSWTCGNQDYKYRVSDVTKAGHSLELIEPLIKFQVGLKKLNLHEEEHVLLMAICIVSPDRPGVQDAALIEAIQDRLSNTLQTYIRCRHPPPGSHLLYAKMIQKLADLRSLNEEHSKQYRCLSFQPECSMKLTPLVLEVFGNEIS
Chain of E-selectin (Homo sapiens) (P16581 whole entry, looked up): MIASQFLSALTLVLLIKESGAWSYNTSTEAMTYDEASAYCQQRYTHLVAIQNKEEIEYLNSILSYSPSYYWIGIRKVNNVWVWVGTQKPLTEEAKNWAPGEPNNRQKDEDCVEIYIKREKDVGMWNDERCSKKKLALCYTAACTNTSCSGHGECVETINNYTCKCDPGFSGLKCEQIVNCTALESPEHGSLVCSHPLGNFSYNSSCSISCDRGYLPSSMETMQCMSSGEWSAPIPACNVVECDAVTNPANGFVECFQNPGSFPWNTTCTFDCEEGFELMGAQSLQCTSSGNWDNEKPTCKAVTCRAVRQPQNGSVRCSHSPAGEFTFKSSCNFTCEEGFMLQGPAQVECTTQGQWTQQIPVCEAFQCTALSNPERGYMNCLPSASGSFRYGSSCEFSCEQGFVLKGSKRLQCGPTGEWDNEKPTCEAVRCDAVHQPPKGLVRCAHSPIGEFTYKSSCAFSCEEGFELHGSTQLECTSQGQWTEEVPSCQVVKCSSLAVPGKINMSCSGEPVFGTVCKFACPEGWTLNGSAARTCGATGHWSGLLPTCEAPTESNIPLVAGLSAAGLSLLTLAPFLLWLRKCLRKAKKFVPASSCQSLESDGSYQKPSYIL

With `ClCCN1CCOCC1`, the outcome in test [1] and in [2] was inactive.
As to `CCCSP(=S)(OCC)Oc1ccc(Cl)cc1Cl` (stereo not given), in [1], the AC50 (commonly the concentration at which the activity in the assay is half-maximal) is 27 µM (active). For the same compound, the compound was classed as inactive in [2].
Regarding `CCOC(=O)CC(=O)CCl`, the compound was classed as inactive in test [1], in test [4], in [5] and in [8]. Besides, the values for the AC50 in test [3], in test [6] and in test [7] were 20 µM (active), 28.1 µM (active) and 3.97 µM (active), respectively.
In the case of `Clc1cccc(Cl)c1Cl`, the outcome in test [1], in test [3], in test [5], in test [6], in test [7] and in test [8] was inactive. Also, in test [2], the compound was classed as inactive.
As to `C#CCOC(=O)/C=C(C)/C=C/CC(C)CCCC(C)C` (stereo not given), the AC50 in [1] is 3.9 µM (active); in test [9] it was 6.38 µM (active); in test [5], 13.4 µM (active); in [6], 28.1 µM (active); in test [7] it was 0.0524 µM (active). Besides, the outcome in test [3], in test [8] and in test [2] was inactive.
Turning to `CC(C)=CC1C(C(=O)OCc2cccc(Oc3ccccc3)c2)C1(C)C` (stereo not given), the compound was classed as inactive in test [1], in test [3], in [7], in test [8] and in [2]. In addition, the AC50 in [5] and in test [6] was 20 µM (active) throughout.
`c1ccc2sc(SNC3CCCCC3)nc2c1`: the compound was classed as inactive in [1], in test [3], in test [4], in [5], in [7] and in test [8]. The AC50 in [6] is 29.3 µM (active).
As for `O=C/C(Cl)=C(/Cl)C(=O)O`, the compound was classed as inactive in [1] and in [2].
With `OCCN(CCO)CCO`, the compound was classed as inactive in test [1], in test [9], in test [3], in [5], in test [6] and in test [7]. Also, in test [8], the result was inactive.
In the case of `CCOP(=S)(OCC)SCS(=O)(=O)C(C)(C)C`, the compound was called inactive in test [1], in [3], in test [4], in [5], in test [6] and in test [7]. Moreover, the outcome in test [8] and in test [2] was inactive.
With `CCOP(=S)(OCC)SCSc1cc(Cl)ccc1Cl`, the AC50 in test [1] was 25.5 µM (active). Also, in test [2], the result was inactive.
Taken in the same sequence, the figures for `CCOP(=S)(OCC)O/N=C(\C#N)c1ccccc1` were 27.5 µM (active) and “inactive”.
Regarding `O=[N+]([O-])c1cccc2ccccc12`, the half-maximal activity concentration (AC50) in test [1] was 100 µM (active). Moreover, the outcome in [9], in test [3], in test [5], in test [6], in test [7] and in test [8] was inactive.
For `Cc1c([N+](=O)[O-])c(C)c([N+](=O)[O-])c(C(C)(C)C)c1[N+](=O)[O-]`, the AC50 was 1.12 µM (active) in test [1], 20 µM (active) in test [5] and 26.9 µM (active) in test [6]. The outcome in [3], in test [4], in test [7] and in test [8] was inactive.
As for `O=C(NC(=O)c1c(F)cccc1F)Nc1ccc(Cl)cc1`, the compound was classed as inactive in [1], in test [10] and in test [2].
`OCC(c1ccc(Cl)cc1)c1ccc(Cl)cc1`: the result in [1] and in test [2] was inactive.
In the case of `CC1CC(=O)O1` (stereo not given), the call in test [1] and in test [2] was inactive.
For the compound `CCOC(=O)C(SP(=S)(OC)OC)c1ccccc1` (stereo not given), the AC50 in test [1] is 32.2 µM (active); in [5] it was 3.97 µM (active); in test [6], 31.8 µM (active). Also, the result in test [9], in test [3], in [7], in test [8] and in test [2] was inactive.
`CC1(C)COP(Oc2ccccc2)OC1`: the compound was called inactive in test [1] and in test [2].
Take `O=[N+]([O-])c1c2ccccc2cc2ccccc12`: the half-maximal activity concentration (AC50) in test [1] is 5.12 µM (active). Moreover, the outcome in [2] was inactive.
As for `O=C(Cc1ccccc1)OCCc1ccccc1`, the outcome in [1], in [3], in test [5], in test [6], in test [7] and in test [8] was inactive. The compound was classed as inactive in test [2].
For the compound `CC(=Cc1ccccc1)[N+](=O)[O-]`, in test [1], the concentration at half-maximal activity (AC50) was 17.3 µM (active). Moreover, the call in [2] was inactive.
With `CC(C)O.CC(C)O.OCCN(CCO)CCO.OCCN(CCO)CCO.[Ti]`, the result in test [1], in [3], in test [5], in test [6], in test [7] and in test [8] was inactive.
`CCCCCCCCCCCCc1cccc(S(=O)(=O)O)c1`: the results for the AC50 in test [1] and in test [3] were 30 µM (active) and 27.2 µM (active), respectively. Besides, the result in [5], in test [6], in test [7] and in [8] was inactive.
Consider `CCCSP(=S)(OCC)Oc1ccc(SC)cc1` (stereo not given), for which the compound was classed as inactive in [1] and in test [2].
On to `O=C(O)C1(c2ccc3c(c2)OC[C@H](Cc2ccc(-c4ccccc4)cc2)[C@H]3O)CCCC1`, for which the compound was called inactive in [1] and in [2]. The AC50 in test [9] was 24.9 µM (active); in test [3] it was 15.3 µM (active); in [4], 23.6 µM (active); in [5] it was 20 µM (active); in test [6], 20 µM (active); in test [7], 29.9 µM (active). In test [8], the AC50 was 35.7 µM (active).
`Nc1c(Oc2ccccc2)cc(O)c2c1C(=O)c1ccccc1C2=O`: the AC50 in test [1] is 17.4 µM (active). The result in test [9], in test [3], in [5], in [6], in test [7] and in test [8] was inactive. In test [2], the call was inactive.
Turning to `CC(C)(C)c1ccccc1O`, the half-maximal activity concentration (AC50) in test [1] was 10.6 µM (active). Also, the result in [3], in test [5], in test [6], in test [7] and in [8] was inactive.
Take `CC(C)(C)c1ccc(CCOc2ncnc3ccccc23)cc1`: the outcome in test [1] and in test [2] was inactive.
On to `NC(=O)c1ccc(N)nc1`, for which the outcome in test [10] was inactive.
Turning to `CC(c1ccc(O)cc1)c1ccc(O)cc1`, in [10], the outcome was inactive.
As for `C1CN2CCN1CC2`, the compound was classed as inactive in test [10].
Consider `FC(F)OCC(F)(F)C(F)(F)F`, for which the call in test [1] and in [2] was inactive.
Take `C#C[C@]1(O)CC[C@H]2[C@@H]3CCC4=CC(=O)CC[C@]4(C)[C@H]3CC[C@@]21C`: the compound was classed as inactive in test [10].
On to `Cc1cc(Cl)ccc1OC(C)C(=O)O` (stereo not given), for which the compound was called inactive in [10], in test [3], in [5], in test [6], in test [7] and in test [8].
In the case of `CC(C)[C@H](C(=O)OC(C#N)c1cccc(Oc2ccccc2)c1)c1ccc(OC(F)F)cc1` (stereo not given in full), the compound was called inactive in test [10].
As to `O=C(CCl)NCO`, the compound was called inactive in [10], in test [3], in test [4], in test [5], in test [6] and in test [7]. Further, the outcome in [8] and in test [2] was inactive.
As for `Cc1cc(C(C)(C)c2ccc(O)c(C)c2)ccc1O`, the outcome in test [10], in test [8] and in [2] was inactive. Also, the AC50 is 15.7 µM (active) in [3], 12.5 µM (active) in [5], 14.7 µM (active) in test [6] and 18.2 µM (active) in [7].
